Test results reported in PubChem BioAssay AID493027 (The Scripps Research Institute Molecular Screening Center, 2011).
In all, about 2,000 compounds went through this assay and about 45 (2%) were called active.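 How the source made its calls: active means inhibition above the screen-wide mean inhibition plus 3 SD (cut at about 44% in these data); inactive means the rest.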 The list comes from a sample in which actives are over-represented; it also holds similar structures and randomly drawn compounds.

molecular target: Perilipin-1 (Homo sapiens) + 1-acylglycerol-3-phosphate O-acyltransferase ABHD5 (Homo sapiens) (UniProt O60240+Q8WTS1); assay: ABHD5-PLIN1 interaction inhibitors, pilot screen, cell lysate, split luciferase complementation, luminescence, NIH validation set (AID 493027);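 further: 0% = DMSO wells with the 100% control not disclosed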; details: split G. princeps luciferase complementation, 4 h; at 7.9 µM, active compounds read high
Sequence (O60240 whole entry, looked up): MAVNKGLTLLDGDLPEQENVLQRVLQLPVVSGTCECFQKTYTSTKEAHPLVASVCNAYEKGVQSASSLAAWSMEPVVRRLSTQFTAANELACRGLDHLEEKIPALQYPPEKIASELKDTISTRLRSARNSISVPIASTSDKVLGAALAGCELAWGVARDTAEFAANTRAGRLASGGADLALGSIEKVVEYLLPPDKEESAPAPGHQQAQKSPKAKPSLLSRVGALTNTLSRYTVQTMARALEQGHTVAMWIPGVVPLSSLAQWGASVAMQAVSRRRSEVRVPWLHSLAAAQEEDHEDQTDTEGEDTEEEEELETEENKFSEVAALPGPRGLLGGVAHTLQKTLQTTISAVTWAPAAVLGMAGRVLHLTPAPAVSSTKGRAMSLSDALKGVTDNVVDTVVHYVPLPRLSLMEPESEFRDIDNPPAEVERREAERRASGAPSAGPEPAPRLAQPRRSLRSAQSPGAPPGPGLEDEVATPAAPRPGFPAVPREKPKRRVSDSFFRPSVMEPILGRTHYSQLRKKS
Sequence (Q8WTS1 whole entry, looked up): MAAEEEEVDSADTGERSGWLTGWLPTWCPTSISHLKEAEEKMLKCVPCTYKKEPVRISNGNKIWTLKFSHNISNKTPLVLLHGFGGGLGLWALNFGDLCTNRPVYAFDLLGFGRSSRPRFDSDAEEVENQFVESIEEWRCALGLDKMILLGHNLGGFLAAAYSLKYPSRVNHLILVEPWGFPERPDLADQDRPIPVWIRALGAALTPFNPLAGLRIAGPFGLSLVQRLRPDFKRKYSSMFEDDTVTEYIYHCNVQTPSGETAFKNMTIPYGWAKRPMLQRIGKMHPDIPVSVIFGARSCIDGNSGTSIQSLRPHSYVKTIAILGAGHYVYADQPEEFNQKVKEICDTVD

| Structure (SMILES) | inhibition |
| --- | --- |
| Cc1ccccc1C(=O)NNc1ncnc2c1cnn2C | -10.4% (inactive) |
| COc1ccc(OC)c(-n2c(Cn3c(-c4ccccn4)nc4ccccc43)n[nH]c2=S)c1 | -10.2% (inactive) |
| CCCN1CCC(NC(=O)Nc2ccc(Br)cc2)CC1 | -9.54% (inactive) |
| CCN1C(=O)C(CC(=O)Nc2ccc(F)cc2)N(Cc2ccco2)C1=S (configuration not stated) | 10.9% (inactive) |
| COc1cccc(OC2OC3COC(C)(C)OC3C(O)C2NC(C)=O)c1 (configuration not stated) | -10.2% (inactive) |
| COc1ccc2oc(=O)c(C(=O)N3CCN(c4ccccc4)CC3)cc2c1 | 9.05% (inactive) |
| CC(=O)c1cccc(NC(=O)N[C@@H](CC(C)C)C(=O)O)c1 | -3.15% (inactive) |
| CCN(CC)C(=O)c1ccc(O)c(OC)c1 | -1.24% (inactive) |
| COc1ccc(CCN=C(N)C(C)c2ccccc2)cc1OC (configuration not stated) | -12.2% (inactive) |
| S=C(NCc1ccccc1)NCc1cccc(CNC(=S)NCc2ccccc2)c1 | 4.65% (inactive) |
| O=C(Nc1cccc(Cl)c1)N1CCN2C(=O)c3ccccc3C12c1ccccc1 (configuration not stated) | 6.94% (inactive) |
| Cc1nc(N)nc2c1CCCC2 | -5.16% (inactive) |
| CN1[C@@H]2CC[C@H]1CC(OC(=O)C(CO)c1ccccc1)C2 (some centres not stated) | -16.1% (inactive) |
| COc1ccc2c(c1O)Cc1ccccc1C2=O | 12% (inactive) |
| CS(=O)(=O)Oc1ccc2c(c1)O/C(=C\C=C\c1ccccc1)C2=O | 58.8% (active) |
| COc1ccc2oc(=O)c(C(=O)Nc3ccccc3-c3ccccc3)cc2c1 | -7.96% (inactive) |
| Cc1cc(C(=O)Nc2ccccc2C(=O)N2CCCCC2)ccc1[N+](=O)[O-] | -3.48% (inactive) |
| COc1ccc(/C=C2\CCc3ccccc3C2=O)c(OC)c1OC | -0.86% (inactive) |
| N/C(=N\OC(=O)/C=C/c1ccccc1)c1ccc(Br)cc1 | -13% (inactive) |

| Structure (SMILES) | inhibition |
| --- | --- |
| CSCC[C@H](NC(=O)OC(C)(C)C)C(=O)N1CCC(C(=O)N[C@@H](C)C(=O)O)CC1 | -2.64% (inactive) |
| Cc1ccc2[nH]c3c(c2c1)CN(C)CC3 | -2.27% (inactive) |
| CC1(C)c2ccccc2N2CC(=O)N(CC(N)=O)C21C (configuration not stated) | 4.18% (inactive) |
| CCc1cc2c(=O)c(-c3nc(C)cs3)coc2cc1OC(C)C(=O)NCCO (configuration not stated) | -3.43% (inactive) |
| COc1ccc(/C=C2\CCn3c2nc2cc(C(=O)O)ccc2c3=O)cc1OC | -6.3% (inactive) |
| COc1cc(NC(=S)NN2CCN(C)CC2)cc(OC)c1OC | -10% (inactive) |
| CC(=O)NCCCCCCNC(C)=O | 3.05% (inactive) |
| Nc1ccc(S(N)(=O)=O)cc1N | 1.88% (inactive) |
| Cc1ccc(C2=NOC(=O)/C2=C\C=C\c2ccccc2)cc1 | 95.6% (active) |
| Cc1ccc(NC(=O)CSc2nc(O)c(Cc3ccccc3)c(=O)n2-c2ccccc2)cc1 | 5.86% (inactive) |
| Cn1cc(/C=C/C(=O)c2ccccc2)c2ccccc21 | 13.9% (inactive) |
| O=C(/C=C/c1ccc2c(c1)OCCCO2)c1ccc2ccccc2c1O | 17.8% (inactive) |
| O=C(/C=C/c1ccccc1)/C=C/c1ccccc1 | 88.9% (active) |
| O=C(Nc1ccc(Cl)cn1)Nc1ccccc1Cl | -3.38% (inactive) |
| COc1ccc(/C=C/C(=O)c2cc3cccc(OC)c3oc2=O)cc1 | 60.6% (active) |
| COc1cc(/C=C/C(=O)CC(=O)/C=C/c2ccc(O)c(OC)c2)ccc1O | 50.4% (active) |
| COc1cc2c(cc1OC)-c1cc(OCc3ccccc3Cl)nc(=O)n1CC2 | 15.9% (inactive) |
| CC(C)=CCCC(C)CN1CCC(N2CCC(C(=O)N3CCCC3)CC2)CC1 (configuration not stated) | -9.96% (inactive) |
